Test [1] addresses Peroxisome proliferator-activated receptor delta (Homo sapiens) (UniProt Q03181). The test can be described thus: qHTS assay to identify small molecule agonists of the peroxisome proliferator-activated receptor delta (PPARd) signaling pathway (AID 743212). Further: on the % scale 0 is the no-effect control and ±100 the full control effect. A digest of the protocol:
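GeneBLAzer UAS-bla HEK293H cells carrying a PPARδ construct were exposed to compounds at 37 °C. Beta-lactamase activity was read by FRET fluorescence after 2 h at room temperature with LiveBLAzer B/G substrate.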

A short description of test [2]: qHTS assay to identify small molecule antagonists of the peroxisome proliferator-activated receptor delta (PPARd) signaling pathway - cell viability counter screen (AID 743213; active means well fitted curve in the direction sought with a large enough effect in the repeat runs; an effect the other way counts as inactive or inconclusive; further: on the % scale 0 is the no-effect control and ±100 the full control effect; nearly all actives have a fitted effect of over 50% in size). A digest of the protocol: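 Agonist-stimulated (L165041, 300 nM final) HEK293H PPARd UAS-bla cells are exposed to compounds for 17 h at 37 C, and ATP-based luminescence (CellTiter-Glo) from the same wells reports cytotoxicity.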
(In general: In qHTS, concentration-response curves come from the screen itself.)

For test [3], the target named is Peroxisome proliferator-activated receptor delta (Homo sapiens) (UniProt Q03181). The test can be described thus: qHTS assay to identify small molecule antagonists of the peroxisome proliferator-activated receptor delta (PPARd) signaling pathway (AID 743215; active means well fitted inhibition curve with a large enough effect in the signal ratio in the repeat runs, not every such curve was filed as active; the % refers to the signal ratio; further: series mostly up to about 62 µM; on the % scale 0 is the no-effect control and ±100 the full control effect). A digest of the protocol: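 PPARd UAS-bla HEK293H cells were pre-incubated 5 h at 37 C, then given test compounds in DMSO plus agonist L165041 (300 nM final). After 17 h at 37 C, beta-lactamase FRET substrate was added; fluorescence read after 2 h at room temperature.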

Test [4] is described as follows: qHTS assay to identify small molecule agonists of the farnesoid-X-receptor (FXR) signaling pathway - cell viability counter screen (AID 743218; active means well fitted curve in the direction sought with a large enough effect in the repeat runs; an effect the other way counts as inactive or inconclusive; further: on the % scale 0 is the no-effect control and ±100 the full control effect; nearly all actives have a fitted effect of over 45% in size). An outline of the steps:
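FXR-UAS-bla HEK 293T cells, plated 5 h at 37 C, were exposed to compounds for 16 h at 37 C. CellTiter-Glo was then added to the same wells as the bla readout; luminescence read after 30 min at room temperature.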

The nature of test [5]: qHTS assay to identify small molecule antagonists of the farnesoid-X-receptor (FXR) signaling pathway - cell viability counter screen (AID 743221; active means well fitted cell-killing curve with a large enough effect in the repeat runs, not every such curve was filed as active; further: on the % scale 0 is the no-effect control and ±100 the full control effect; nearly all actives have a fitted effect of over 50% in size). A digest of the protocol:
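Cytotoxicity is taken from ATP luminescence (CellTiter-Glo, 30 min, room temperature) in FXR-bla HEK 293T cells previously incubated 16 h at 37 C with compound and chenodeoxycholic acid at 50 uM final.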

The target of test [6] is Vitamin D3 receptor (Homo sapiens) (UniProt P11473). Description: qHTS assay to identify small molecule agonists of the vitamin D receptor (VDR) signaling pathway (AID 743222). Further: on the % scale 0 is the no-effect control and ±100 the full control effect. An outline of the steps: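 VDR-bla cells were plated 4 h at 37C/5% CO2, then exposed to compounds in DMSO for 16 h. After LiveBLAzer B/G FRET substrate addition and 2 h at room temperature, beta-lactamase reporter fluorescence was read.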

Test [7] has the same target. The test can be described thus: qHTS assay to identify small molecule antagonists of the vitamin D receptor (VDR) signaling pathway (AID 743223; active means well fitted inhibition curve with a large enough effect in the signal ratio in the repeat runs, not every such curve was filed as active; the % refers to the signal ratio; further: on the % scale 0 is the no-effect control and ±100 the full control effect). An outline of the steps: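 Quantitative HTS in VDR-bla reporter cells stimulated with 1alpha,25-dihydroxyvitamin D3, 3 nM final. Compound exposure 16 h, 37C, 5% CO2. Read-out: beta-lactamase FRET substrate fluorescence, 2 h RT.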

Test [8] can be described thus: qHTS assay to identify small molecule agonists of the vitamin D receptor (VDR) signaling pathway - cell viability counter screen (AID 743224; active means well fitted curve in the direction sought with a large enough effect in the repeat runs; an effect the other way counts as inactive or inconclusive; further: series mostly up to about 63 µM; on the % scale 0 is the no-effect control and ±100 the full control effect; nearly all actives have a fitted effect of over 50% in size). An outline of the steps:
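VDR-bla cells were preincubated 4 h at 37C/5% CO2, then exposed to compounds for 16 h. After the 2 h room-temperature bla FRET read, CellTiter-Glo was added to the same wells and luminescence read after 30 min.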

The nature of test [9]: qHTS assay to identify small molecule antagonists of the vitamin D receptor (VDR) signaling pathway - cell viability counter screen (AID 743225; active means well fitted curve in the direction sought with a large enough effect in the repeat runs; an effect the other way counts as inactive or inconclusive; further: on the % scale 0 is the no-effect control and ±100 the full control effect; nearly all actives have a fitted effect of over 50% in size). A digest of the protocol: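 Same-well multiplex: following 16 h treatment of HEK 293T cells carrying a UAS-driven beta-lactamase reporter with compound and agonist (3 nM final), and a 2 h FRET substrate step, CellTiter-Glo was added and luminescence read after 30 min.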

Test [10] is described as follows: qHTS assay to identify small molecule agonists of the NFkB signaling pathway (AID 1159509; active means well fitted curve in the direction sought with a large enough effect in the signal ratio in the repeat runs, not every such curve was filed as active; the % refers to the signal ratio). A digest of the protocol:
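NFkB-bla ME-180 cells carry a beta-lactamase reporter under an NF-kB response element. They were plated overnight, then exposed to compounds for 5 h at 37 C. Read-out is LiveBLAzer FRET after 1.5 hr at room temperature (405 nm excitation; 460/530 nm emission).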

Test [11] can be described thus: qHTS assay to identify small molecule agonists of the NFkB signaling pathway - cell viability counter screen (AID 1159515). Further: series mostly up to about 61 µM; on the % scale 0 is the no-effect control and ±100 the full control effect; nearly all actives have a fitted effect of over 55% in size. An outline of the steps: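 NFkB-bla ME-180 cells, 2,000/well, were plated overnight at 37 C, 5% CO2, then exposed to compounds in DMSO for 5 hr. After the bla FRET read, CellTiter-Glo was added to the same wells; luminescence was read after 30 min at room temperature.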

Test [12] is described as follows: qHTS assay to identify small molecule agonists of the endoplasmic reticulum stress response signaling pathway (AID 1159516; active means well fitted activation curve with a large enough effect in the signal ratio in the repeat runs, not every such curve was filed as active; the % refers to the signal ratio; further: on the % scale 0 is the no-effect control and ±100 the full control effect). An outline of the steps: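 CellSensor ESRE-bla HeLa cells, carrying a beta-lactamase reporter driven by the ER stress response element, were plated overnight and exposed to compounds for 5 hr at 37 C. Reporter activity was read as FRET substrate fluorescence after 2 hr at room temperature.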

A short description of test [13]: qHTS assay to identify small molecule agonists of the endoplasmic reticulum stress response signaling pathway - cell viability counter screen (AID 1159517). An outline of the steps:
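ESRE-bla HeLa cells, 1,500 per well, seeded overnight then treated with compounds for 5 hr at 37 C. After the beta-lactamase read, viability in the same wells is measured by CellTiter-Glo luminescence after 30 min at room temperature.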

Test [14] in a line: qHTS assay to identify small molecule antagonists of the retinoid-related orphan receptor gamma (ROR-gamma) signaling pathway - cell viability counter screen (AID 1159520; active means well fitted curve in the direction sought with a large enough effect in the repeat runs; an effect the other way counts as inactive or inconclusive). A digest of the protocol: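 Tet-on ROR gamma CHO cells were given compounds for 2 hr, then doxycycline hyclate at 1 uM final, and incubated 16 hr at 37 C. Viability was measured as ATP content by CellTiter-Glo luminescence.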

The target in test [15] is Nuclear receptor ROR-gamma (Homo sapiens) (UniProt P51449). Description: qHTS assay to identify small molecule antagonists of the retinoid-related orphan receptor gamma (ROR-gamma) signaling pathway (AID 1159521; active means well fitted curve in the direction sought with a large enough effect in the repeat runs; an effect the other way counts as inactive or inconclusive; further: nearly all actives have a fitted effect of over 50% in size; further: potency means the concentration at half of the fitted maximal effect). An outline of the steps:
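Inducible-expression reporter assay: doxycycline (1 uM final) switched on RORγ in CHO cells bearing a ROR response element-luciferase construct, with test compounds present from 2 h beforehand. Decreased luminescence after 16 h defined antagonist activity.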

Test [16] is described as follows: qHTS assay to identify small molecule agonists of the AP-1 signaling pathway - cell viability counter screen (AID 1159525). Further: nearly all actives have a fitted effect of over 55% in size. A digest of the protocol: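 AP-1-bla ME-180 cells in Opti-MEM with 0.5% dialyzed FBS, compound exposure 5 h at 37 C in 15-point titration. Viability read in the same wells as ATP content by CellTiter-Glo luminescence, normalised to tetra-n-octylammonium bromide and DMSO controls.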

The nature of test [17]: qHTS assay to identify small molecule agonists of the AP-1 signaling pathway (AID 1159526). Further: on the % scale 0 is the no-effect control and ±100 the full control effect.
Test [18] deals with Retinoic acid receptor RXR-alpha (Homo sapiens) (UniProt P19793). The test can be described thus: qHTS assay to identify small molecule agonists of the RXR signaling pathway (AID 1159527). Further: on the % scale 0 is the no-effect control and ±100 the full control effect; nearly all actives have a fitted effect of over 35% in size. An outline of the steps:
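Compounds in DMSO were added to RXR-alpha-UAS-bla HEK 293T cells kept in 2% charcoal-stripped serum, and incubated 16 hr at 37 C with 5% CO2. Reporter signal came from a 2 hr B/G FRET substrate step.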

Test [19] deals with Bile acid receptor (Homo sapiens) (UniProt Q96RI1). Description: qHTS assay to identify small molecule antagonists of the farnesoid-X-receptor (FXR) signaling pathway (AID 743217; active means well fitted inhibition curve with a large enough effect in the signal ratio in the repeat runs, not every such curve was filed as active; the % refers to the signal ratio; further: on the % scale 0 is the no-effect control and ±100 the full control effect). A digest of the protocol:
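FXR-UAS-bla HEK 293T cells pre-incubated 5 h at 37 °C, then exposed to compounds with chenodeoxycholic acid (50 uM final) for 16 h at 37 °C. Beta-lactamase reporter read by LiveBLAzer B/G FRET substrate fluorescence after 2 h at room temperature.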

The target is the same in test [20]. Description: qHTS assay to identify small molecule agonists of the farnesoid-X-receptor (FXR) signaling pathway (AID 743220; active means well fitted activation curve with a large enough effect in the signal ratio in the repeat runs, not every such curve was filed as active; the % refers to the signal ratio; further: on the % scale 0 is the no-effect control and ±100 the full control effect). A digest of the protocol: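 Beta-lactamase reporter under UAS control in GeneBLAzer FXR HEK 293T cells (5000/well) measured with LiveBLAzer FRET substrate after 2 h at room temperature. Compound exposure lasted 16 h at 37C.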

The source of these data is PubChem BioAssay (Tox21).

“And” between values parts separate entries of the source, which are not always exact repeats. Equal values may be shown once. Inconclusive results are not listed. Some structures have more than one record in an assay (separate samples or runs), and their calls can disagree. The source made the active and inactive calls. Unless noted, the call rests on the fitted dose curve.

Peroxisome proliferator-activated receptor delta (Homo sapiens), sequence (Q03181 whole entry, looked up): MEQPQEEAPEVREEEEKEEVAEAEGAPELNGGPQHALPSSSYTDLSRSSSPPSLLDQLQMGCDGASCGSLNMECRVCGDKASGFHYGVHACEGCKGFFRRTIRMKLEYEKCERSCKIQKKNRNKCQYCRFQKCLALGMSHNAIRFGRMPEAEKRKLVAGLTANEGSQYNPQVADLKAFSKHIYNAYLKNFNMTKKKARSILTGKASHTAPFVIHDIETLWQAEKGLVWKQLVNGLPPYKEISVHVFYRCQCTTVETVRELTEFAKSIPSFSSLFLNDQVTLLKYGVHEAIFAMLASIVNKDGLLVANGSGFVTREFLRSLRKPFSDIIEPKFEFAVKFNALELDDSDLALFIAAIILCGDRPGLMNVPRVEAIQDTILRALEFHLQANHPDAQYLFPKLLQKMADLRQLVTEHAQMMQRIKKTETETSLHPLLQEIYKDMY
Bile acid receptor (Homo sapiens), sequence (Q96RI1 whole entry, looked up): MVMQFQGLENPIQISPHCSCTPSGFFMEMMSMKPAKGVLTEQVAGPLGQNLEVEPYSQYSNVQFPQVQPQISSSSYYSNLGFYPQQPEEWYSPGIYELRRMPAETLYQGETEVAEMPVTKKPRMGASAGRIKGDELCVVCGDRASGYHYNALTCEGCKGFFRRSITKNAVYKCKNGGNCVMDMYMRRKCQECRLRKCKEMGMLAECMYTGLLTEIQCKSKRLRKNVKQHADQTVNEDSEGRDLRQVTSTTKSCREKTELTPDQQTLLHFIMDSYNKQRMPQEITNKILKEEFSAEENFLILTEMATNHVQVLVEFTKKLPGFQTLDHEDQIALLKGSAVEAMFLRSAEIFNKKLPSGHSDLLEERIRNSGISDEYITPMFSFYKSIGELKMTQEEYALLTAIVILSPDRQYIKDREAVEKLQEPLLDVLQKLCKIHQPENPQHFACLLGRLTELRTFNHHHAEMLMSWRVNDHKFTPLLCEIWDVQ
Retinoic acid receptor RXR-alpha (Homo sapiens), sequence (P19793 whole entry, looked up): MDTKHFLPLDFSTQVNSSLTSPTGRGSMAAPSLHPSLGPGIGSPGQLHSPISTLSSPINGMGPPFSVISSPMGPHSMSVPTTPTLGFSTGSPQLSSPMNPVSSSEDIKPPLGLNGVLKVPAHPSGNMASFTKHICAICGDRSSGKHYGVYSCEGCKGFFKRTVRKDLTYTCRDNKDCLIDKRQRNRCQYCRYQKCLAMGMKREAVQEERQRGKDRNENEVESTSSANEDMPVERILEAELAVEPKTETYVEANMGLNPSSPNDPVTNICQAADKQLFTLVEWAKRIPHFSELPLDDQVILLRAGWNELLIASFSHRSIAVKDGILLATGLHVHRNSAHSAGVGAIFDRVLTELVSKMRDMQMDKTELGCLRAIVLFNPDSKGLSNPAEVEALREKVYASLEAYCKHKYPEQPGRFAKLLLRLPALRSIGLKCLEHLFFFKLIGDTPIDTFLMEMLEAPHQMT
Vitamin D3 receptor (Homo sapiens), sequence (P11473 whole entry, looked up): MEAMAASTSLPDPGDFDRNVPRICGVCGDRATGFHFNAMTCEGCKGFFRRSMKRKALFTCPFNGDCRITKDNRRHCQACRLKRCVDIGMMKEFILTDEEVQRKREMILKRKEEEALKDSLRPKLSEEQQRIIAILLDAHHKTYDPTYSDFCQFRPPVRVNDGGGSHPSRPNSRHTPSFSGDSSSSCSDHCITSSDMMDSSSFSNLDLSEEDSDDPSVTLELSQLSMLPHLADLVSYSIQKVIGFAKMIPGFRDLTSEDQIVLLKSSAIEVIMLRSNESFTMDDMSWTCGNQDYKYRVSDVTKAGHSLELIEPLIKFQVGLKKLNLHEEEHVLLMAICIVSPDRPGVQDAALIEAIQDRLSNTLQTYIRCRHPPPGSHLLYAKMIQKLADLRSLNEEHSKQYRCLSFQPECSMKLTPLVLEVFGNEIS

Regarding `COS(C)(=O)=O`, the outcome in test [1], in test [2], in [6], in [7], in test [9] and in test [10] was inactive. Further, the compound was called inactive in test [11], in test [12], in test [13] and in [17]. For the same compound, the Potency result in test [3], in test [4], in test [5], in test [8], in test [14] and in test [15] was “inactive” throughout. For the same compound, the Potency result in test [16] was “inactive”.
As for `C=C(C)C(=O)OCCOCCOCCOC(=O)C(=C)C`, the compound was classed as inactive in test [2], in test [6], in test [7], in [9], in [10] and in test [11]. Further, the outcome in test [12], in test [13] and in test [17] was inactive. For the same compound, the Potency entry in [4], in [8], in test [14], in [15], in [16] and in test [18] was “inactive” throughout.
Consider `CCN(CC)CCCC(C)Nc1ccnc2cc(Cl)ccc12` (stereo unspecified), for which the result in test [1], in [6], in test [10], in test [11], in test [12] and in [13] was inactive. Besides, the viability change, negative = cytotoxic in test [2] was -17.6% [at 6.26 µM] (inactive); in test [16], 0.716% [at 6.97 µM] (inactive) and 1.22% [at 15.8 µM] (inactive). For the same compound, the Potency entry in test [3], in test [4] and in test [8] was “inactive” in each case. The activity change, negative = inhibition in [7] was 1.54% [at 6.95 µM] (inactive); in test [15], 0.0918% [at 8.39 µM] (inactive) and -4.56% [at 19 µM] (inactive). Besides, the activity, negative = cytotoxicity in test [14] was -1.33% [at 8.39 µM] (inactive) and 0.877% [at 19 µM] (inactive). In test [17], the activation is 0.84% [at 6.97 µM] (inactive) and -1.42% [at 15.8 µM] (inactive).
With `O=C(O)c1cc(C(=O)O)cc(S(=O)(=O)O)c1`, the outcome in test [1], in test [2], in test [19], in test [20], in test [6] and in [7] was inactive. Besides, the result in test [9], in [10], in test [11], in test [12], in test [13] and in test [17] was inactive. The Potency result in test [3], in [4], in test [5], in test [14], in test [15] and in [16] was “inactive” each time. Further, in [18], the Potency result is “inactive”.
In the case of `CCC(O)OCCCOC` (stereo unspecified), the outcome in test [1], in test [2], in test [6], in test [7], in [10] and in test [11] was inactive. Moreover, the compound was called inactive in test [12], in test [13] and in test [17]. Besides, the Potency result in test [3], in test [4], in test [14], in test [15] and in [16] was “inactive” throughout.
Turning to `CCCCCC(N)=O`, the outcome in test [1], in [2], in test [6], in [7], in test [10] and in test [11] was inactive. In addition, the compound was classed as inactive in [12], in [13] and in [17]. Also, the Potency result in test [3], in test [4], in [5], in test [14], in test [15] and in test [16] was “inactive” in each case. In addition, in test [18], the Potency result is “inactive”.
For `CC1=C(C)S(=O)(=O)CCS1(=O)=O`, the result in test [1], in [2], in test [6], in [7], in test [9] and in [10] was inactive. In addition, the outcome in [11], in [12], in test [13] and in test [17] was inactive. The Potency entry in test [4], in test [5], in test [8], in [14], in test [16] and in [18] was “inactive” each time. Moreover, in [15], the Potency was 54.5 µM (active).
Consider `CCCCOC(=O)COc1ccc(Cl)cc1Cl`, for which the compound was called inactive in test [2], in test [19], in [20], in test [6], in test [7] and in [9]. Moreover, the compound was classed as inactive in [10], in [11], in test [12], in [13] and in test [17]. Further, the Potency result in [4], in [5], in test [8], in test [14], in test [16] and in test [18] was “inactive” throughout. Moreover, the Potency in test [15] was 19.5 µM (active) and inactive.
